Results filed as inconclusive are left out. Active and inactive are the calls of the source. Unless noted, the call rests on the fitted dose curve; in most records, active means well fitted curve in the direction sought with a large enough effect; inconclusive means small, poorly fitted or top-dose-only effect, or another doubt; inactive means no such curve, though single readings can be large; an effect the other way counts as inactive or inconclusive.
What was measured:
[1] = Cell Viability - BJ (AID 421; calls by dose curve;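 further: potency means the concentration at half of the fitted maximal effect; cells exposed to compound for 40 hours at 37 °C before readout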); conditions: BJ fibroblast viability, qHTS
In short: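 Normal human BJ foreskin fibroblasts, 1500/well in complete medium, treated 40 hr at 37 °C. Cellular ATP by CellTiter-Glo luminescence; normalized to DMSO and 100 uM tamoxifen, AC50 from Hill fit.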

[2] = Cell Viability - Jurkat (AID 426;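 active means dose-dependent loss of cell ATP signal giving a full or clear fitted curve, ranked by lower potency value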; further: potency means the concentration at half of the fitted maximal effect); conditions: qHTS
In short: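 Jurkat (Clone E6-1) cells, 5000/well in complete medium, exposed to compounds for 40 hr at 37C; intracellular ATP measured by CellTiter-Glo luminescence after 20 min at room temperature. AC50 from Hill fits.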

[3] = Cell Viability - Hek293 (AID 427;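 active means compounds whose dose-response curve shows a full or clear partial loss of cell viability, called from curve shape rather than a numeric limit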;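 further: potency means the concentration at half of the fitted maximal effect; cells exposed to compound for 40 hours at 37 °C before reading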); conditions: qHTS
In short: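 HEK293 cells in complete medium were exposed to compound for 40 hr at 37 °C, then cellular ATP was read by CellTiter-Glo luminescence. Data were normalized to DMSO (basal) and 100 uM tamoxifen (100% inhibition), and AC50 came from Hill fits.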

[4] = Cell Viability - HepG2 (AID 433; calls by dose curve;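 further: potency means the concentration at half of the fitted maximal effect; potency for ATP loss meaning cytotoxicity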); conditions: qHTS
In short: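 ATP luminescence (CellTiter-Glo) after 40 h compound exposure, 37 °C, HepG2, 1500 cells/well, complete medium. Normalized: DMSO = basal, 100 uM tamoxifen = 100% inhibition. AC50 via standard Hill equation.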

[5] = Cell Viability - MRC5 (AID 434; calls by dose curve;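 further: potency means the concentration at half of the fitted maximal effect; potency reflects cytotoxicity seen as loss of intracellular ATP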); conditions: MRC5 lung fibroblast viability, qHTS
In short: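 qHTS cytotoxicity in human lung fibroblast MRC5 cells; 40 hr treatment, 37 °C; cellular ATP by luciferase luminescence; DMSO = 0%, 100 uM tamoxifen = 100% inhibition; Hill-fit AC50.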

[6] = Cell Viability - SK-N-SH (AID 435; calls by dose curve; further: potency means the concentration at half of the fitted maximal effect); conditions: SK-N-SH neuroblastoma cell viability qHTS
In short: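 CellTiter-Glo ATP luminescence, 20 min RT read; cells pre-plated 5 hr, compound 40 hr at 37 °C, 1500 cells/well, complete medium. Normalized DMSO = 0, 100 uM tamoxifen = 100% inhibition; Hill-fit AC50.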

[7] = biological target: Mitogen-activated protein kinase 10 (Mus musculus) (UniProt Q61831); experiment: JNK3 AlphaScreen Assay (AID 530; active means well fitted curve in either direction with a large enough effect, not every such curve was filed as active;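 further: kinase came from lysate of stimulated human HepG2 cells; signal reports phosphorylation of biotinylated GST-cJun 1-79 at Ser73 with 10 µM ATP; on the % scale 0 is the no-effect control and ±100 the full control effect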); conditions: JNK3 lysate, c-Jun phosphorylation; series mostly up to 57.1 µM
In short: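 Compound titrations were preincubated 15 minutes at room temperature with substrate, antibody and pre-activated JNK3-containing HepG2 lysate. Reactions were started with 10 uM ATP and stopped with EDTA-containing bead buffer for AlphaScreen detection.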

[8] = Cell Viability - N2a (AID 540); conditions: N2a mouse neuroblastoma cell viability; activity change, negative = cytotoxicity: at 92.2 µM (top of the series);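 further: plate controls were DMSO alone for no effect and tamoxifen control for full effect; nearly all actives have a fitted effect of over 45% in size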
In short: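 Mouse neuroblastoma N2a cells, 1500/well, exposed to compounds 40 h at 37 °C in complete medium. Viability measured as cellular ATP by CellTiter-Glo luminescence; AC50 from Hill fits of concentration-response.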

[9] = Cell Viability - NIH 3T3 (AID 541); conditions: NIH 3T3 cell viability, qHTS; activity change, negative = cytotoxicity: at 92.2 µM (top of the series);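 further: plate controls were DMSO alone for no effect and tamoxifen positive control for full effect; nearly all actives have a fitted effect of over 25% in size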
In short: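 Mouse NIH 3T3 fibroblasts, 1000 cells/well, rested 5 hr at 37 °C, then exposed to compound for 40 hr at 37 °C in complete medium. Viability read as intracellular ATP by CellTiter-Glo luminescence; AC50 from Hill-equation fits of concentration-response data.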

[10] = Cell Viability - HUV-EC-C (AID 542); conditions: HUV-EC-C endothelial cell viability, qHTS; series mostly up to 92.2 µM; further: on the % scale 0 is the no-effect control and ±100 the full control effect; nearly all actives have a fitted effect of over 35% in size
In short: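 HUV-EC-C human vascular endothelial cells, 1000/well, exposed to compound for 40 hr at 37 °C in complete medium. Intracellular ATP was read by CellTiter-Glo luminescence. AC50 came from Hill-equation fits of concentration-response data.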

[11] = Cell Viability - H-4-II-E (AID 543); conditions: H-4-II-E rat hepatoma viability; series mostly up to 92.2 µM; further: on the % scale 0 is the no-effect control and ±100 the full control effect; nearly all actives have a fitted effect of over 35% in size
In short: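 Rat hepatoma H-4-II-E cells, 1500 per well, treated 40 h at 37 °C in complete medium. Cellular ATP read by CellTiter-Glo luminescence; AC50 from Hill fits of concentration-response.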

[12] = Cell Viability - SH-SY5Y (AID 544); conditions: SH-SY5Y neuroblastoma cell viability; viability change, negative = cytotoxic: at 92.2 µM (top of the series); further: nearly all actives have a fitted effect of over 55% in size
In short: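 SH-SY5Y human neuroblastoma cells (1500/well) incubated 5 h, then compound-treated 40 h at 37 °C in complete medium. Viability read as intracellular ATP by CellTiter-Glo luminescence after 20 min; AC50 from Hill-equation fits of qHTS concentration-response.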

[13] = Cell Viability - Renal Proximal Tubule (AID 545); conditions: renal proximal tubule cells viability, primary cells of rat origin; series mostly up to 91.7 µM; further: nearly all actives have a fitted effect of over 40% in size
In short: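 Rat kidney proximal tubule cells, freshly isolated; 1000 cells/well, 5 hr settle, compound 40 hr 37 °C. CellTiter-Glo 20 min RT, luminescence read. AC50 by standard Hill fit.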

[14] = Cell Viability - Mesenchymal (AID 546); conditions: mesenchymal cells viability, qHTS; series mostly up to 91.7 µM;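 further: cells exposed to compound for 40 hours before reading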
In short: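 AC50 values reflect the drop in intracellular ATP in a human kidney mesenchymal line derived from normal glomeruli. Treatment lasts 40 hr at 37 °C in complete medium, and the signal comes from CellTiter-Glo luminescence.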

[15] = Cellular Toxicity (caspase-3) HepG2 (AID 654); conditions: HepG2 caspase-3 activation, luminescence; series mostly up to 92.2 µM;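 further: cells exposed to compound for 16 hours before reading; 0% = DMSO alone and 100% = caspase signal from 100 µM tamoxifen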
In short: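 HepG2 cells (1500/well) were treated 16 h at 37 °C in complete medium, then caspase 3/7 activity was read by Caspase-Glo luminescence. Data were normalized to DMSO and 100 uM tamoxifen; AC50 came from Hill-equation fits of qHTS concentration-response.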

[16] = Cellular Toxicity (caspase-3) Jurkat (AID 655); conditions: Jurkat caspase-3 activation, luminescence; caspase-3 activation: at 92.2 µM (top of the series), DMSO = 0%, tamoxifen = 100%;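 further: cells exposed to compound for 16 h at 37 °C before reading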
In short: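 Luminescent caspase-3/7 readout (aminoluciferin substrate cleavage) in human T-cell leukemia Jurkat cells after 16 hr compound exposure. Concentration-response normalized to DMSO and 100 uM tamoxifen; AC50 by standard Hill equation.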

[17] = Cellular Toxicity (caspase-3) HUV-EC-C (AID 656); conditions: HUV-EC-C cells, caspase-3 activation (apoptosis), vehicle = 0, 100 µM tamoxifen = 100%; series mostly up to 92.2 µM
In short: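 Luminescent caspase-3/7 activation (aminoluciferin substrate cleavage) in HUV-EC-C cells after 16 hr compound exposure, 37°C. Signal normalized to DMSO basal and 100 uM tamoxifen as 100%; AC50 from concentration-response fitted with the Hill equation.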

[18] = Cellular Toxicity (caspase-3) SHSY5Y (AID 657); conditions: SH-SY5Y caspase-3 activation, DMSO zero, 10 µM staurosporine = 100%; series mostly up to 91.7 µM;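 further: cells exposed to compound for 16 hours at 37 °C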
In short: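 Luminescent caspase-3/7 readout (aminoluciferin release) in SH-SY5Y cells after 16 h compound exposure in complete medium. Activity scaled between DMSO basal and 10 uM staurosporine as 100%; concentration-response fitted to Hill equation for AC50.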

[19] = Cellular Toxicity (caspase-3) BJ (AID 658); conditions: BJ fibroblasts, luminescence, normalized: DMSO 0%, staurosporine 100%; series mostly up to 91.7 µM;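 further: cells exposed to compound for 16 hours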
In short: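 Readout: Caspase-Glo 3/7 luminescence increase in BJ cells after 16 hr treatment at 37 °C. Staurosporine and tamoxifen served as positive controls; AC50 values came from Hill modelling of data normalized to DMSO and 10 uM staurosporine.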

[20] = Cellular Toxicity (caspase-3) MRC-5 (AID 659); conditions: MRC-5 cells, luminescence, normalized: DMSO 0%, 10 µM staurosporine 100%; series mostly up to 91.7 µM;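 further: cells exposed to compound for 16 h at 37 °C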
In short: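 Concentration-dependent caspase 3/7 activation is measured in human normal lung fibroblasts (MRC-5) following 16-hour treatment. AC50 values come from standard Hill-equation modeling of luminescence normalized to DMSO and 10 uM staurosporine.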

NS(=O)(=O)O
inactive: Potency [1] > 92 µM | Potency [2] > 92 µM | Potency [3] > 92 µM | Potency [4] > 92 µM | Potency [5] > 92 µM | Potency [6] > 92 µM | outcome [7] | activity change, negative = cytotoxicity [8] -0.868% | Potency [9] | Potency [10] | Potency [11] | Potency [12] | Potency [13] | Potency [14] | Potency [15] | caspase-3 activation [16] 0.859% | outcome [17] | outcome [18] | outcome [19] | outcome [20]

C=C(C)C(=O)OCC(C)O (stereo unspecified)
inactive: Potency [1] > 92 µM | Potency [2] > 92 µM | Potency [3] > 92 µM | Potency [4] > 92 µM | Potency [5] > 92 µM | Potency [6] > 92 µM | outcome [7] | activity change, negative = cytotoxicity [8] 6.96% | Potency [9] | Potency [10] | Potency [11] | Potency [12] | Potency [13] | Potency [14] | Potency [15] | caspase-3 activation [16] 1.29% | outcome [17] | outcome [18] | outcome [19]

NC(=O)c1cccc([N+](=O)[O-])c1
inactive: Potency [1] > 92 µM | Potency [2] > 92 µM | Potency [3] > 92 µM | Potency [4] > 92 µM | Potency [5] > 92 µM | Potency [6] > 92 µM | outcome [7] | activity change, negative = cytotoxicity [8] -1.6% | Potency [9] | Potency [10] | Potency [11] | Potency [12] | Potency [13] | Potency [14] | Potency [15] | caspase-3 activation [16] -0.315% | outcome [17] | outcome [18] | outcome [19] | outcome [20]

C/C(C=O)=C/c1ccccc1
inactive: Potency [1] > 92 µM | Potency [2] > 92 µM | Potency [3] > 92 µM | Potency [4] > 92 µM | Potency [5] > 92 µM | Potency [6] > 92 µM | outcome [7] | activity change, negative = cytotoxicity [8] -1.48% | Potency [9] | Potency [10] | Potency [11] | Potency [12] | Potency [13] | Potency [14] | Potency [15] | caspase-3 activation [16] -0.305% | outcome [17] | outcome [18] | outcome [19]

CCN(CC)c1cccc(O)c1
inactive: Potency [1] > 92 µM | Potency [2] > 92 µM | Potency [3] > 92 µM | Potency [4] > 92 µM | Potency [5] > 92 µM | Potency [6] > 92 µM | outcome [7] | activity change, negative = cytotoxicity [8] 0.0315% | Potency [9] | Potency [10] | Potency [11] | Potency [12] | Potency [13] | Potency [14] | Potency [15] | caspase-3 activation [16] 0.712% | outcome [17] | outcome [18] | outcome [19] | outcome [20]

C=CCCCC
inactive: Potency [1] > 92 µM | Potency [2] > 92 µM | Potency [3] > 92 µM | Potency [4] > 92 µM | Potency [5] > 92 µM | Potency [6] > 92 µM | outcome [7] | activity change, negative = cytotoxicity [8] 6.23% | Potency [9] | Potency [10] | Potency [11] | Potency [12] | Potency [13] | Potency [14] | Potency [15] | caspase-3 activation [16] 0.169% | outcome [17] | outcome [18] | outcome [19] | outcome [20]

CCOc1cccc(N)c1
inactive: Potency [1] > 92 µM | Potency [2] > 92 µM | Potency [3] > 92 µM | Potency [4] > 92 µM | Potency [5] > 92 µM | Potency [6] > 92 µM | outcome [7] | activity change, negative = cytotoxicity [8] 4.96% | Potency [9] | Potency [10] | Potency [11] | Potency [12] | Potency [13] | Potency [14] | Potency [15] | caspase-3 activation [16] -1.1% | outcome [17] | outcome [18] | outcome [19] | outcome [20]

CCN(Cc1ccccc1)c1ccccc1
inactive: Potency [1] > 92 µM | Potency [2] > 92 µM | Potency [3] > 92 µM | Potency [4] > 92 µM | Potency [5] > 92 µM | Potency [6] > 92 µM | outcome [7] | activity change, negative = cytotoxicity [8] 15.1% | Potency [9] | Potency [10] | Potency [11] | Potency [12] | Potency [13] | Potency [14] | Potency [15] | caspase-3 activation [16] 1.93% | outcome [17] | outcome [18] | outcome [19] | outcome [20]

CCCCC(CC)C(=O)O (stereo unspecified)
inactive: Potency [1] > 92 µM | Potency [2] > 92 µM | Potency [3] > 92 µM | Potency [4] > 92 µM | Potency [5] > 92 µM | Potency [6] > 92 µM | outcome [7] | activity change, negative = cytotoxicity [8] 4.15% | Potency [9] | Potency [10] | Potency [11] | Potency [12] | Potency [13] | Potency [14] | Potency [15] | caspase-3 activation [16] 1.13% | outcome [17] | outcome [18] | outcome [19]

Cc1ccc2nc(-c3ccc(N)cc3)sc2c1S(=O)(=O)O
inactive: Potency [1] > 92 µM | Potency [2] > 92 µM | Potency [3] > 92 µM | Potency [4] > 92 µM | Potency [5] > 92 µM | Potency [6] > 92 µM | outcome [7] | activity change, negative = cytotoxicity [8] 3.3% | Potency [9] | Potency [10] | Potency [11] | Potency [12] | Potency [13] | Potency [14] | Potency [15] | caspase-3 activation [16] -10.6% | outcome [17] | outcome [18] | outcome [19] | outcome [20]

CCCC(Cl)CCCC(Cl)CCC(Cl)CCC(Cl)CCC(Cl)CCCC(Cl)CCC (stereo unspecified)
inactive: Potency [1] > 92 µM | Potency [2] > 92 µM | Potency [3] > 92 µM | Potency [4] > 92 µM | Potency [5] > 92 µM | Potency [6] > 92 µM | outcome [7] | activity change, negative = cytotoxicity [8] -0.927% | Potency [9] | Potency [10] | Potency [11] | Potency [12] | Potency [13] | Potency [14] | Potency [15] | caspase-3 activation [16] -0.794% | outcome [17] | outcome [18] | outcome [19]

Source: PubChem BioAssay (NCATS)
